Source: PubChem
DRD3 antagonist: antagonists of human D3 dopamine receptor. AID 652054. P35462. hit rate 2.5% among 360,000. D3R cells, DiscoveRx beta-arrestin luminescence, antagonist mode; stronger effect = lower value. max response, negative = inhibition, %; in the data active = max response below about -50%; inconclusive = no clear call, values can overlap the other calls; also: % is scaled to controls: 0 for no effect and ±100 for the full control effect
Target sequence (P35462 whole entry, looked up): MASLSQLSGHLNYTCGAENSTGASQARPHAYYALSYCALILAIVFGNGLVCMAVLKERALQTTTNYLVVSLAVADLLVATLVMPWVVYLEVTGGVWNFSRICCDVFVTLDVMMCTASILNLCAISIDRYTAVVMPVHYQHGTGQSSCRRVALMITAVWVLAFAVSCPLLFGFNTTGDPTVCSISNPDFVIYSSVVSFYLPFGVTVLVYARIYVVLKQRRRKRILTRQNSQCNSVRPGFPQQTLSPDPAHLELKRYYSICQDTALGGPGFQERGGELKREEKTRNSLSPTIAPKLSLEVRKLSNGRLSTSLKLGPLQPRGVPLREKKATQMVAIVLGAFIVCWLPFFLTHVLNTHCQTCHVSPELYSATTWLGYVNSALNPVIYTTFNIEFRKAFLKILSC
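Cells expressing the human receptor were seeded at 1500 cells/well, incubated overnight at 37 degrees C in 5% CO2, then exposed to library compounds with dopamine controls for 90 minutes at 37 degrees C before luminescent detection.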
BRCA1 expr up: BRCA1 expression activation | MCF7-BRCA1-FFLuc reporter, luminescence, 48 h; response scale: scaled: vehicle 0%, 10 µM genistein 100% | Potency, µM (highest dose often 46.1 µM), for inactives: at the top dose activation, actives largely listed as activators | hit rate 1.1% among 380,000 | AID 624202; also: potency is read from the fitted curve at half-maximal effect; nearly all actives have a fitted effect of over 80% in size
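Cells: MCF7-BRCA1-FFLuc, 2000/well. Exposure: 48 h, 37 °C, 5% CO2. Read: luminescence, 15 min post-substrate. Controls: genistein 10 microM (maximal activation), DMSO (neutral).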
PTHR1 agonist: PTHR1 (human) receptor agonism; hit rate 0.075% among 410,000; HEK293 GP2 PTHR1 cells, GloSensor cAMP luminescence, 1 h; Potency, µM (titrated, usually from 115 µM), for the others: at the highest dose activation, hits mostly activators; Q03431; also: potency is read from the fitted curve at half-maximal effect; nearly all actives have a fitted effect of over 55% in size
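HEK-293-derived GP2 cells expressing PTHR1 and a GloSensor cAMP reporter, 3,000/well, plated overnight, given luciferin plus IBMX (each 0.5 mM as added) for 1 h at 37 °C, then compound for 1 h at 37 °C. Luminescence was read after 15 min at room temperature.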
RGS4 inh: human RGS4 inhibition | P49798 | hit rate 0.039% among 390,000 | AID 504845 | Transcreener GDP fluorescence polarization, RGS4-accelerated GTP hydrolysis | Potency, µM (series often up to 114 µM), inactives show top-dose activity change, negative = inhibition, actives largely listed as inhibitors; also: potency is read from the fitted curve at half-maximal effect; % is scaled to controls: 0 for no effect and ±100 for the full control effect; nearly all actives have a fitted effect of over 75% in size
Target sequence (P49798 whole entry, looked up): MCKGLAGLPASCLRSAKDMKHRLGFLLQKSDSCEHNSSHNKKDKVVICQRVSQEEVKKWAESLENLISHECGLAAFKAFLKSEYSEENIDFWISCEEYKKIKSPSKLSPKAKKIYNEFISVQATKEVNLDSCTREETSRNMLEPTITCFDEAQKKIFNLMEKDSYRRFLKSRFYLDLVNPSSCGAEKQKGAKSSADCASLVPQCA
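MLSMR compounds (23 nl, pin-transferred) preincubated 10 min at room temperature with a 500nM (2x) first reagent, then RGS4 at 900nM (2x) plus Transcreener GDP mix added; fluorescence polarization (620/688 nm) read before and after 90 min at 30 °C.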
D3 ag: activates the human D3 dopamine receptor; P35462; D3R DiscoveRx beta-arrestin cells, luminescence, 90 min; max activation, %; hit rate 0.58% among 410,000; AID 652048; in the data active = max activation above about 30%; also: 0% is about no effect
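Cells at 1500/well, incubated overnight, then treated with pinned compounds (dopamine as control) for 90 min at 37 degrees C. DiscoveRx reagent added for 30 - 60 minutes at room temperature; luminescence read.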
B2AR arrestin: agonists driving beta-arrestin recruitment to human beta2-adrenergic receptor. P07550. hit rate 0.02% among 330,000. beta-arrestin recruitment to beta2AR, cell-based reporter. Potency, µM (doses to about 46.1 µM), without a hit: at the highest dose activation, most hits filed as activators. AID 492947;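 also: potency is read from the fitted curve at half-maximal effect; 0% = DMSO controls and full agonism = EC100 isoproterenol or metaproterenol; nearly all actives have a fitted effect of over 65% in size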
An asterisk follows results filed as active; i = inactive; ? = inconclusive; . = no result given; [ ] = remark or other dose. Sampled rows, rich in hits. Any-hit rate of the full collection: about 3.7%. Unless noted, calls follow the shape of the dose curve; as a rule, active = well fitted curve in the direction sought with a large enough effect; inconclusive = small, poorly fitted or top-dose-only effect, or another doubt; inactive = no such curve, though single readings can be large; an effect the other way counts as inactive or inconclusive.

SMILES	DRD3 antagonist	BRCA1 expr up	PTHR1 agonist	RGS4 inh	D3 ag	B2AR arrestin
O=C(O)CCC/C=C\C[C@@H]1[C@@H](/C=C/[C@H](O)C2Cc3ccccc3C2)[C@@H](F)C[C@@H]1O	.	.	.	0%[56.9 µM]	.	.
Cc1nnc(SCc2ccccc2Cl)c2cc3sccc3n12	.	.	-11%	?	-13	.
Cc1sc2ncnc(N3CCCCC3)c2c1C	30	-43%	-24%	-19%	8	-2%
Cc1cccn2c(=O)c(C(=O)N3CCN(c4ccccc4)CC3)cnc12	.	.	i	12%	-16	.
Cc1cccc(C)c1Nc1n[nH]c(=S)s1	-25	1%	i	.	8	.
Cc1ccc(C)c(N2CCN(CCCc3ccccc3)CC2)c1	-65*	-2%	-88%	2%	-20	0%
CCOC(=O)c1c(C)n(CCNC(C)=O)c2ccc(OC)cc12	19	-10%	i	0%	5	0%
COc1ccc(-c2cc(-c3nnc(COC(=O)C4CC4C)o3)c3ccccc3n2)cc1OC (stereo not drawn)	34	-5%	-8%	21%	50*	0%
Cc1ccc(C)c(NC(=O)c2nc(S(=O)(=O)Cc3ccc(F)cc3)ncc2Cl)c1	.	.	-36%	-35%	-29	.
COc1ccccc1OCCCCNC(C)(C)C	?	1%	i	20%	-24	0%
O=C(N=C1N=C2C=CC=CN2Cc2ccccc21)c1ccc(S(=O)(=O)N2CCOCC2)cc1	-5	10µM*	-46%	15%	-6	0%
CCNC(=S)NC1CC2CCCC(C1)N2Cc1ccc(C)cc1 (stereo not drawn)	-118*	-25%	-7%	-3%	-8	0%
N#Cc1cc(-c2ccc(Cl)cc2)cn(Cc2c(Cl)cccc2Cl)c1=O	-50*	-32%	14%[57.5 µM]	5%	0	1%
Cc1ccc(C(=O)C2CCN(CC(=O)Nc3ccc4c(c3)OCCO4)CC2)cc1	-70*	4%	2%[57.5 µM]	12%	0	-1%
O=C(Nc1ccc(N2CCCCCC2)cc1)c1ccc[nH]1	2	1.4µM*	-35%	-22%	-6	-1%
CCc1[nH]nc2c1C1(CCOC1C)C(C#N)=C(N)O2 (stereo not drawn)	-57*	-19%	-7%	-1%	-8	0%
COc1ccc(-n2cc(C(=O)OCc3ccc(F)c(F)c3)c3ccccc3c2=O)cc1	.	.	?	-22%	-1	.
CCC(C)(C)C1CCC2(CC1)NC(=O)N(CC(=O)N1CCN(c3ccccc3OC)CC1)C2=O (stereo not drawn)	-18	6%	-65%	.	4	.
CCc1ccc(-c2cnc3ccccc3n2)cc1NC(=O)CNC(=O)c1ccccc1	7	7.9µM*	-16%	1%	3	0%
CCCCNCCOCCOc1ccc(C)cc1[N+](=O)[O-]	-53*	-2%	-11%	44%	-5	-1%
CC(=O)/C(=N\Nc1ccccc1)Sc1nnc(-c2ccccc2)n1-c1ccccc1	-97*	-27%	-34%	-2%	-6	-1%
O=C(N/N=C/c1cccc2nccnc12)c1ccccc1O	-15	-46%	8%	28%[11.4 µM]	-3	-1%
N#C/C(=C/c1ccc(N2CCCCC2)cc1)c1cccc(F)c1	1	7.9µM*	-41%	-5%	-8	0%
CC1=CC(=O)C(C(C)=Nc2ccccc2Cl)C(=O)O1 (stereo not drawn)	2	0%	-3%	-3%	-13	-1%
O=C(C1=C(O)C(=O)N(c2ncccn2)C1c1ccc(Cl)c(Cl)c1)c1ccco1 (stereo not drawn)	-20	4%	i	-18%	-12	0%
SMILES	DRD3 antagonist	BRCA1 expr up	PTHR1 agonist	RGS4 inh	D3 ag	B2AR arrestin
CC(=O)Nc1ccc(N2CCC(C)CC2)c([N+](=O)[O-])c1	-8	30%	-18%	-9%	7	0%
Cc1ccc(S(=O)(=O)c2nc(-c3ccccc3)oc2NCCN2CCOCC2)cc1	-73*	-5%	i	-15%[11.4 µM]	-13	0%
COc1ccc(NC(=O)NCCN2CCN(c3cccc(Cl)c3)CC2)cc1	-58*	-14%	i	-13%	-10	0%
CCOC(=O)C1(CCc2ccccc2)CCN(Cc2cc(OC)c(OC)cc2OC)CC1	-13	-20%	-63%	9%	-12	-1%
Cc1ccc(NC(=O)CN(C)C(=O)CSc2nc(C)cs2)cc1	-62*	1%	i	11%	-18	0%
CCc1cccc(C)c1Nc1c(-c2ccc(N3CCOCC3)cc2)nc2ncccn12	.	.	i	1%	2	.
O=C(Nc1nccs1)c1ccc(Br)s1	-4	10µM*	0%	5%	0	0%
O=c1[nH]c(=O)n(Cc2ccc(Oc3ccccc3)cc2)cc1Br	.	.	.	.	.	-1%
CCCCN(CCCC)C(=S)[S-].CCCCN(CCCC)C(=S)[S-].[Zn+2]	.	.	.	.	-1	.
CCOC(=O)CSCc1c(C#N)c2ccccc2n1C	-52*	-3%	i	19%	0	0%
COc1ccc(NC(=O)CN(C)C(=O)C2=NN(c3ccccc3)C(=O)CC2)cc1	-1	9%	i	-15%	-1	0%
Cc1cccc(NC(=O)Nc2nnc([C@@H]3C[C@H](O)[C@@H](CO)O3)s2)c1	8	84%	i	.	8	.
Cc1ccc(C(=O)Nc2nccs2)s1	1	11µM*	10%	-1%	-3	0%
O=C(O)COc1ccc(/C=N/Nc2nc(Nc3ccccc3)nc(N3CCCCC3)n2)cc1	-50*	44%	-61%	-9%	-27	0%
COC(=O)N/N=C\C=C\c1ccc2c(c1)OCO2	-15	4.5µM*	-8%[57.5 µM]	-9%	-15	0%
